Assay results reported in PubChem BioAssay (NCATS).
“And” between values parts separate entries of the source, which are not always exact repeats. Equal values may be shown once. Inconclusive results are not listed. A call without a number means that no potency is given here. The source made the active and inactive calls. The call rests on the fitted dose curve; in most records, active means well fitted inhibition curve with a large enough effect; inconclusive means small, poorly fitted or top-dose-only effect; inactive means flat fitted curve, though single readings scatter.

molecular target: Ubiquitin carboxyl-terminal hydrolase 1 (Homo sapiens) (UniProt O94782); assay: Inhibitors of USP1/UAF1: Pilot qHTS (AID 504865); settings: purified USP1/UAF1, Ub-rhodamine cleavage fluorescence; series mostly up to 114 µM; further: nearly all actives have a fitted effect of over 35% in size
Outline: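 Deubiquitinase activity followed as kinetic rhodamine fluorescence release from 150 nM Ub-Rho. 1 nM USP1/UAF1 with compound, after 15 min room-temperature preincubation, in HEPES pH 7.8 buffer containing TCEP, EDTA, BSA and Tween-20.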
Potency means the concentration at half of the fitted maximal effect.

Chain of Ubiquitin carboxyl-terminal hydrolase 1 (Homo sapiens) (O94782 whole entry, looked up): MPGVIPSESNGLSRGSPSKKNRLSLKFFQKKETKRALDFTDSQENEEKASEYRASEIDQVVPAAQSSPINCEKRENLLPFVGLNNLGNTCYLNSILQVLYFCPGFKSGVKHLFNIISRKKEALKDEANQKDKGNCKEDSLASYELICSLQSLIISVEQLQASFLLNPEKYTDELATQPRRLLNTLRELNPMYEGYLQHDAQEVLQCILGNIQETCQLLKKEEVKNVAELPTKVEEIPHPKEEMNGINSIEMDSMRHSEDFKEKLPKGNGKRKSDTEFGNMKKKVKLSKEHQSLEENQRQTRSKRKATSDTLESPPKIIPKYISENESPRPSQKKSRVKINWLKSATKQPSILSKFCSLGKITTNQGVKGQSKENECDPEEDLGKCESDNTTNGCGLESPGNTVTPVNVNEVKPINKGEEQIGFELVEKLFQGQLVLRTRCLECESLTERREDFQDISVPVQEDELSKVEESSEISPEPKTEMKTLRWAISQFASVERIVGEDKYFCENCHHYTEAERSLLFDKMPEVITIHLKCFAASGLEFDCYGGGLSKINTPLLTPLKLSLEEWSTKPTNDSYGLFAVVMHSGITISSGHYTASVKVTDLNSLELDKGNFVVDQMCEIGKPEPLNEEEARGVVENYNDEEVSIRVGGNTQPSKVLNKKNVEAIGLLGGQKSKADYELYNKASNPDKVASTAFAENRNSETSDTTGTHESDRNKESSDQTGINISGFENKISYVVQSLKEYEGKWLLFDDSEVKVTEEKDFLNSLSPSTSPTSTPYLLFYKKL

Structure (SMILES) | Potency
O=C(O)CCCCC(=O)O | inactive
CN=C(NC#N)NCCSCc1csc(N=C(N)N)n1 | inactive
NC(=NCCCCCCN=C(N)/N=C(\N)Nc1ccc(Cl)cc1)/N=C(\N)Nc1ccc(Cl)cc1 | 56.2 µM (active) and 50.1 µM (active)
Oc1c(Cl)cc(Cl)cc1Sc1cc(Cl)cc(Cl)c1O | 35.5 µM (active) and 20 µM (active)
COc1c(C)c2c(c(O)c1C/C=C(\C)CCC(=O)O)C(=O)OC2 | inactive
C[C@@H]1CN(CCCn2c3ccccc3c3ccccc32)C[C@H](C)N1 | inactive
C[C@H]1C[C@H]2[C@@H]3CCC4=CC(=O)C=C[C@]4(C)[C@@]3(Cl)[C@@H](O)C[C@]2(C)[C@@]1(O)C(=O)CO | inactive
Oc1c(I)cc(Cl)c2cccnc12 | inactive
NC(CO)(CO)CO | inactive
Cc1ccc(C(=O)C(C)CN2CCCCC2)cc1 (configuration not stated) | inactive
Nc1ccc(C(=O)O)cc1 | inactive
C=CCc1ccc(O)c(OC)c1 | inactive
CNCC[C@@H](Oc1ccccc1C)c1ccccc1 | inactive
CCN1CCC[C@H]1CNC(=O)c1c(OC)ccc(Br)c1OC | inactive
COc1cccc2c1C(=O)c1c(O)c3c(c(O)c1C2=O)C[C@@](O)(C(C)=O)C[C@@H]3O[C@H]1C[C@H](N)[C@H](O)[C@H](C)O1 | 44.7 µM (active) and 39.8 µM (active)
CC(O)(P(=O)(O)O)P(=O)(O)O | inactive
O=c1ccc2ccccc2o1 | inactive
